Data: PubChem BioAssay AID2726 (Broad Institute, 2010)
The list shows a part of the results. A number with no mark means an inactive call.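 Rule for the calls: active = every replicate shows growth inhibition above 50%; inconclusive = at least half, but not all, replicates pass that cutoff; inactive = fewer than half of replicates pass it.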

assay: Vibrio harveyi growth inhibition, confirmation, counter-screen for AI-2 quorum sensing project, JMH597 strain, OD600 absorbance (AID 2726); details: 9 h, at 7.5 µM, active compounds read high, lacks LuxN and CqsS sensors

| SMILES | growth inhibition [%] |
| --- | --- |
| O=C1COc2ccc(S(=O)(=O)Nc3ccc(OC(F)(F)F)cc3)cc2N1 | 41.4 |
| Cc1cc(CN(C)C(=O)c2cc(COc3ccc(C)c(C)c3)on2)n[nH]1 | 25.5 |
| CN(Cc1cnccn1)C(=O)c1cc(COc2cccc(C(F)(F)F)c2)on1 | 4.24 |
| CCOc1ccc(/C=N/NC(N)=S)cc1 | 8.81 |
| O=C(Cn1cnc2ccccc2c1=O)Nc1cccc(S(=O)(=O)N2CCCCC2)c1 | 22.5 |
| O=C(c1cc(-c2cccc(O)c2)on1)N1CCc2ccccc2C1 | 14.2 |
| O=C(COc1ncnc2ccccc12)NC(=O)NCc1ccccc1 | 17.5 |
| COc1ccc(/C(N)=N/OC(=O)Cc2ccccc2)cc1 | 15.4 |
| Cc1ccccc1C(=O)Nc1ccc(N2CCCCCC2)cc1 | 25.5 |
| COC(=O)C1CCN(C(=O)c2ccc3oc(Cc4ccc(Cl)cc4)nc3c2)CC1 | 26.4 |
| S=C(NCc1ccc(Cl)cc1)NC1CCCCC1 | 11.3 |
| Cc1ccccc1NC(=O)CCOc1ccccc1 | -12.9 |
| CC(=O)c1cccc(OCc2cc(C(=O)NC(C)Cc3cccnc3)no2)c1 (configuration not stated) | 1.63 |
| CCOC(=O)c1nn(-c2cccc(C)c2)cc1C(=O)c1ccccc1 | -8.39 |
| Cc1cc(C(=O)OCC(=O)Nc2ccc(F)c(F)c2)c(C)o1 | 2.76 |
| CC(CNc1ccc([N+](=O)[O-])cc1)NC(=O)c1ccccc1Br (configuration not stated) | 16.7 |
| N/C(=N\OC(=O)CCc1ccccc1)c1cccnc1 | 3.39 |
